Structures are written as SMILES. The campaign covered roughly 68,000 compounds. About 2,700 (4%) showed an effect of 50% or more. The full list was thinned out, with strong results kept by preference.

The assay relates to Plasmodium berghei. The assay can be described thus: Screen against P. berghei liver stage (PbLuc), transformed with Luciferase, at 2uM. It counts as functional, HepG2. The settings on record: tested at 2 uM.
Regarding `Cc1cc(NC(=O)C(C)N2CCN(c3nc(C)ns3)CC2)on1` (stereo not drawn), the INHIBITION was found to be 22.29%. Take `OC[C@H]1CN(Cc2c(Cl)cncc2Cl)C[C@H]1CN1CCCC1`: the INHIBITION is 72.91%. Under `CCCn1c(C)c(CC(=O)NCCOC)c2c1CC(C)(C)CC2=O` stands 18.91%; under `CC(C)(C)N1CCN(C(=O)Nc2cc(C(F)(F)F)c[nH]c2=O)CC1`, -32.3%. To `CCS(=O)(=O)CC(=O)NC(C)c1ccccc1Oc1ccccc1` (stereo not drawn) belongs -28.15%; to `c1cc(-c2nnn3c2COC(CNCc2nccs2)C3)ccn1` (stereo not drawn), 16.87%. Regarding `CC1(C)CN(C(=O)Nc2cc(C(F)(F)F)c[nH]c2=O)CCO1`, the INHIBITION was determined as 33.92%. Under `Cc1ncc(CN(C)C(=O)Nc2cccc(CN3CCOC3=O)c2)s1` stands 56.2%; under `COC(C)(C)CNC(=O)N1CCCC1c1c(C)n[nH]c1C` (stereo not drawn), 22.83%; under `Cc1cn2c(n1)CCC(NC(=O)COCCOc1ccccc1)C2` (stereo not drawn), 1.49%.

On to `CS(=O)(=O)N1C[C@H]2CCCN(Cc3nccs3)[C@H]2C1`, for which the INHIBITION is given as 14.65%.

Regarding `COc1cc2c(cc1OC)CN(C(=O)NC(C)c1nncn1C)CC2` (stereo not drawn), the INHIBITION is reported as -23.92%. For `Cc1noc(C)c1CN1CCn2c(COC(C)C)nnc2C1`, the INHIBITION was 40.71%.

`COC(=O)CCCNC(=O)Nc1ccccc1OC`: the INHIBITION is recorded as -3.99%.

As for `COc1ccc(CCN2CCCC(CN(C)Cc3ccc(C)o3)C2)cc1` (stereo not drawn), the INHIBITION stood at 54.59%. Consider `Cc1nc(NCc2ccccn2)c2c(n1)c(C)nn2C`, for which the INHIBITION was determined as -40.15%. To `Cc1nc(CN2C(=O)CC[C@@H]3[C@H]2CCN3C2CCOCC2)cs1` belongs -6.68%. To `Cc1ccc(CN2CCS(=O)(=O)C(C)(C)C2)cc1C` belongs -38.39%.

For `Cc1ccc(C(=O)N(Cc2ccc(F)cc2)C2CC2)c(=O)[nH]1`, the INHIBITION was 27.33%.

For `COC1CCN(C(=O)c2csc(-c3ccccc3F)n2)CC1`, the INHIBITION came out at 10.91%. To `CCCOCC(=O)N1CCc2c(cccc2S(=O)(=O)N2CCOCC2)C1` belongs 53.05%. Under `Cc1ccc(CN2CCn3c(CN(C)C(C)C)cnc3C2)s1` stands 18.2%; under `Cc1ccc(C)c(OCc2cc(C(=O)N(C)Cc3cnn(C)c3)no2)c1`, 28.17%. To `Cc1nc2ccccc2n1CCNCc1cccc(C#N)c1` belongs -5.59%; to `CC(C)(C(=O)NCC(=O)N1CCCC1)c1ccccc1F`, 5.47%.

Regarding `CC(C)c1ncncc1C(=O)N1CCN(Cc2ccsc2)CC1`, the INHIBITION is 58.05%. Under `O=c1c(-c2ccnc(NC3CCCCC3)n2)cnc2sc(Cl)cn12` stands 10.83%; under `CCc1nc(C2CCCN2C(=O)CCn2cncn2)no1` (stereo not drawn), 7.54%. To `COc1ccc(C2CC(=O)NCc3nc4ccccn4c32)cn1` (stereo not drawn) belongs 54.3%; to `Cc1ccc(C2CN(C(=O)NCc3nnc4ccccn34)CCO2)o1` (stereo not drawn), 26.03%. Under `Cc1nc(CNCC2CN(C)CCO2)cs1` (stereo not drawn) stands -50.23%; under `COCCC(=O)NCCCOC1CCCc2ccccc21` (stereo not drawn), -15.49%. For `Cc1cnn(CC2CCCN2Cc2ncc(-c3ccc(F)cc3)o2)c1` (stereo not drawn), the INHIBITION worked out at 10.52%. To `CCS(=O)(=O)NCC(Cc1cccc(F)c1)N1CCNC1=O` (stereo not drawn) belongs -35.92%; to `Cn1nccc1CCC(=O)N1CCCC(Cc2cccnc2)C1` (stereo not drawn), -24.85%. Under `O=C(COc1cccnc1)NCc1nncn1C1CCCCC1` stands 57.75%; under `Cc1nn(C)c(C)c1CC(=O)NCC1(C(N)=O)CCOCC1`, 60.59%. To `CC1CCN(c2ccc(=O)n(CC(=O)N(C)Cc3ccccc3)n2)CC1` belongs -7.56%; to `Cc1ccnc(C2CCN(c3ccnc(C)n3)C2)n1` (stereo not drawn), 17.24%; to `CCC1(CO)CCN(C(=O)c2cc(COc3ccccc3F)[nH]n2)CC1`, -64.06%.

Take `CN(C)C[C@@H]1C[C@@H]2CN(C(=O)c3ccoc3)CC[C@@H]2N1CC1CC1`: the INHIBITION is listed as -72.76%. To `Cc1nn(C)c2c(NCc3ccccn3)nc(C(C)C)nc12` belongs 72.41%; to `O=C(CCCc1nnc(-c2ccccc2)o1)N1CCN(CCO)CC1`, 36.65%. Regarding `CC(C)N(CCO)C(=O)C1CCC(=O)N(CCc2cccc(F)c2)C1` (stereo not drawn), the INHIBITION was 66.74%. With `CC1CCN(C(=O)CN2CCC(c3n[nH]c(C4CC4)n3)CC2)CC1`, the INHIBITION came out at -35.26%. Under `c1nc2n(n1)CC(NCc1nc(-c3ccsc3)no1)CC2` (stereo not drawn) stands -14.3%; under `N[C@@H]1c2ccccc2C2(CCN(c3ncccc3C(F)(F)F)CC2)[C@H]1O`, -7.99%.

`CCc1cc(NC2CCN(CC(N)=O)CC2)nc(N2CCCCC2)n1`: the INHIBITION is listed as -69.81%. Under `CNc1cc(C(=O)N2CCOC(C(=O)NC3CCCC3)C2)ccn1` (stereo not drawn) stands -5.76%; under `O=C(c1ccc(F)cc1)N1C[C@@H]2COC[C@]2(COc2cccnc2)C1`, -55.8%; under `CS(=O)(=O)N1CC(c2ncn3ccccc23)C1`, 51.36%. Under `COc1ccc2nnc(CCC(=O)Nc3nc4c(s3)CCCC4)n2n1` stands 21.57%; under `N#Cc1ccnc(N2CCC(c3nccn3Cc3cscn3)CC2)c1`, 45.58%.

These data come from ChEMBL document CHEMBL4513216, “Probing the Open Global Health Chemical Diversity Library for Multistage-Active Starting Points for Next-Generation Antimalarials” (ACS Infect Dis, 2020).
